Measurements: PubChem BioAssay
Activity calls are given as the source filed them.

How the values were obtained:
[1] = system: PRMT1 (protein arginine N-methyltransferase 1); assay: PRMT1 binders on small-molecule microarrays, primary screen, biochemical, small-molecule microarray, 635 nm fluorescence (AID 1088); conditions: small-molecule microarray binding, higher = more signal;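 also: binding of Prmt1 protein to compounds spotted on small-molecule microarray slides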
[2] = yeast growth modulation, basal conditions, primary screen, YJM789 clinical isolate, OD600, 24 h (AID 1089);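 also: growth of clinical yeast isolate S. cerevisiae YJM 789 seeded 1000 cells per well; test concentration not given here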; conditions: S. cerevisiae YJM789 growth, higher = more signal, called active from +8 up or from −8 down
[3] = fission yeast growth modulation, primary screen, strain 972, OD600, 24 h, no modulator (AID 1090);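 also: basal condition with compound alone and no growth modifier present; test concentration not given here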; conditions: S. pombe 972 growth, higher = more signal, called active from +8 up or from −8 down
[4] = S. cerevisiae growth modulation with rapamycin, primary screen, strain BY4716, OD600, 96 h (AID 1091); conditions: higher = more signal, called active from +8 up or from −8 down; also: test concentration not given here
[5] = molecular target: Torsin-1A-interacting protein 2 (Homo sapiens) (UniProt Q8NFQ8); assay: LULL1 binders on small-molecule microarray, primary screen, cell lysate, human LULL1 lysate, 635/667 nm fluorescence (AID 1092); conditions: hLULL1 lysate binding, 635 nm fluorescence, higher = more signal;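 also: probe is lysate of COS7 cells overexpressing human LULL1; score merges per-feature 667 nm fluorescence with signal-to-noise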
Chain of Torsin-1A-interacting protein 2 (Homo sapiens) (Q8NFQ8 whole entry, looked up): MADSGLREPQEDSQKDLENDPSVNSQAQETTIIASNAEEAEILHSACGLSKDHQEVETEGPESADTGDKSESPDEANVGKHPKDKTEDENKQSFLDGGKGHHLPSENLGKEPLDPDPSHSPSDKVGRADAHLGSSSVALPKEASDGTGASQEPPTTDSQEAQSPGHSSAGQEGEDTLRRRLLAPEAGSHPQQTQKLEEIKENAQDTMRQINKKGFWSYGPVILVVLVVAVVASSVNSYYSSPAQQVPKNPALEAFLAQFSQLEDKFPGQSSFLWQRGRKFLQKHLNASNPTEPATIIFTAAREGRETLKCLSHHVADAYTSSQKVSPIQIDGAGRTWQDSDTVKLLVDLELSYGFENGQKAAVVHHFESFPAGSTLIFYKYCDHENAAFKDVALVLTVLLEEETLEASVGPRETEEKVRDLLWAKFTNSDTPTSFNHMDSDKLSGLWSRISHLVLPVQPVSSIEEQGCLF

[6] = E. coli growth modulation, two-sided OD650, primary screen, E. coli filamentation project, strain DRC41, 24 h (AID 1093); conditions: OD650, 24 h, higher = more signal, called active from +8 up or from −8 down;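 also: MC1000 strain lacking acrAB efflux and sulA so SOS filamentation is blocked; test concentration not given here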
[7] = small-molecule microarray binders of probe aLefty2, primary screen, biochemical, biotinylated probe, 635/667 nm fluorescence (AID 1094); conditions: higher = more signal;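 also: score merges spot fluorescence near 667 nm with spot signal-to-noise ratio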
[8] = system: Noggin (protein binding on small-molecule microarray); assay: Noggin binders on small-molecule microarray, primary screen, biochemical, 635/667 nm fluorescence (AID 1095); conditions: 635 nm fluorescence, higher = more signal;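 also: score merges 667 nm feature fluorescence with signal to noise over triplicate slides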
[9] = molecular target: Neurogenic locus notch homolog protein 3 (Homo sapiens) (UniProt Q9UM47); assay: NOTCH3 binders on small-molecule microarray, primary screen, biochemical, 635/667 nm fluorescence (AID 1096); conditions: NOTCH3 binding, 635 nm fluorescence, higher = more signal
Chain of Neurogenic locus notch homolog protein 3 (Homo sapiens) (Q9UM47 whole entry, looked up): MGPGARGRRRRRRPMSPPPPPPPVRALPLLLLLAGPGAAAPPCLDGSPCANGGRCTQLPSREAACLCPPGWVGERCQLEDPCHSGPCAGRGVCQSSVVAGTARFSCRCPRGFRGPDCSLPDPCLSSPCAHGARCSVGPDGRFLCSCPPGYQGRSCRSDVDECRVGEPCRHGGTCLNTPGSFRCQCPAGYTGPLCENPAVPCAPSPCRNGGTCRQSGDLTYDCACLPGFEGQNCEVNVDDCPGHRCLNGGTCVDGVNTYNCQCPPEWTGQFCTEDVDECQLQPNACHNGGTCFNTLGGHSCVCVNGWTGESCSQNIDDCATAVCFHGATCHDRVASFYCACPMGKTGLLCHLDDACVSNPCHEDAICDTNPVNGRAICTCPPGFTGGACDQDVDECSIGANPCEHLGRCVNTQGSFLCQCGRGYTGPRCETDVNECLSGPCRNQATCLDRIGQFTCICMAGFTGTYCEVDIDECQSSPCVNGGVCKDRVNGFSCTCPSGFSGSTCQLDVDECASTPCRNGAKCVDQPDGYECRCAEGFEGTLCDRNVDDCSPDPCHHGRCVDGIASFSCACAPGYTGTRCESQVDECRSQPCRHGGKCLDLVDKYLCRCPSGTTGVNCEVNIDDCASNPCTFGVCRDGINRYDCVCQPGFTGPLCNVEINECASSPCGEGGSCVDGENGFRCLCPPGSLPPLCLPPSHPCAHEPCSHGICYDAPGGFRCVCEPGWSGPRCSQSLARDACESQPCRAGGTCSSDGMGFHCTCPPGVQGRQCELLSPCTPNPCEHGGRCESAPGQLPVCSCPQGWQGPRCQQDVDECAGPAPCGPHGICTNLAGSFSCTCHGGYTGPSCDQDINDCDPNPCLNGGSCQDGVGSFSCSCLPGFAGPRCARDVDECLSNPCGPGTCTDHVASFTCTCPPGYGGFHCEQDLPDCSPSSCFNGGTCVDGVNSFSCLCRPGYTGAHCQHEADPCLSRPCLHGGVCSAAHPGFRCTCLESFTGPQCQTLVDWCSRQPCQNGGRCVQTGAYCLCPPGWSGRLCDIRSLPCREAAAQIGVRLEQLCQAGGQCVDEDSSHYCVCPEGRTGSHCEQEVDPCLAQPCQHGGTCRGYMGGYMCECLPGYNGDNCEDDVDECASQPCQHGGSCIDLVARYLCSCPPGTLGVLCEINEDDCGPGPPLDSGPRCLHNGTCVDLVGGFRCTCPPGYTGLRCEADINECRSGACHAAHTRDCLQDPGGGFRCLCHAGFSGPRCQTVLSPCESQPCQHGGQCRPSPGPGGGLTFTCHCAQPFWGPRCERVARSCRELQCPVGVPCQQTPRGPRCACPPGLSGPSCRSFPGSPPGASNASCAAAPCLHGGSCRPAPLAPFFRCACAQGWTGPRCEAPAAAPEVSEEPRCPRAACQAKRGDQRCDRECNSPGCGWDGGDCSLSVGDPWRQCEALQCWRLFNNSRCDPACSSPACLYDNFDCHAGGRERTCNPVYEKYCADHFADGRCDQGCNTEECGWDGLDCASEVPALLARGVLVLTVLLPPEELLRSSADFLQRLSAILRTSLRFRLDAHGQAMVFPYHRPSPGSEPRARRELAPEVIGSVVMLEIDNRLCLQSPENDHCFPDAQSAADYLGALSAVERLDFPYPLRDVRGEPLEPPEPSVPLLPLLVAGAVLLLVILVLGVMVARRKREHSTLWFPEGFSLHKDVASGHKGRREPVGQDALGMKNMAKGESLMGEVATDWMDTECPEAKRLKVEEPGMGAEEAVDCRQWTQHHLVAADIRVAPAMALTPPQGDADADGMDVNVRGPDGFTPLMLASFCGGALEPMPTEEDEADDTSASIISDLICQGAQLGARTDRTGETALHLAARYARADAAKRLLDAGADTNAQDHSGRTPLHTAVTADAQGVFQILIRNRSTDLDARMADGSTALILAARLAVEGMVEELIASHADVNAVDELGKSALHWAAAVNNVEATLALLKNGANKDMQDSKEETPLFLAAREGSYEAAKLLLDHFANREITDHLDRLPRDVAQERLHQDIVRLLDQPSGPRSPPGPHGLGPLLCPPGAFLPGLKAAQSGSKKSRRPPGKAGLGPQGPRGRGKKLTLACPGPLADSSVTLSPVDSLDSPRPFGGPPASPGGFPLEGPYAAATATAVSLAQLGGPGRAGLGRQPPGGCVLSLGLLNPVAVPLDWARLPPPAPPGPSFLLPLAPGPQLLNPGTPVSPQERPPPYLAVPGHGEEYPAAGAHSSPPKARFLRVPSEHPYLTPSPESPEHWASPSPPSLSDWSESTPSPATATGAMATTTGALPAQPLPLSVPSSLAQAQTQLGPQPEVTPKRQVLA

[10] = small-molecule microarray binders of probe aEGFR, primary screen, biochemical, biotinylated probe, 635/667 nm fluorescence (AID 1097); conditions: higher = more signal;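 also: probe is a biotinylated anti-EGFR antibody binding compounds printed on slides; score combines fluorescence near 667 nm and signal to noise of each spot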

Row | Structure (SMILES) | composite z-score [1] | z-score [2] | z-score [3] | z-score [4] | composite z-score [5] | z-score [6] | composite z-score [7] | composite z-score [8] | composite z-score [9] | composite z-score [10]
1 | COC(=O)[C@@]1(Cc2ccc(F)cc2)[C@H]2c3cc(C(=O)N(C)C)n(Cc4ccccc4)c3C[C@H]2CN1C(=O)c1ccccc1 | 0.964 | 0.428 (inactive) | 1.49 (inactive) | 3.85 (inactive) | 1.73 | -0.466 (inactive) | 0.318 | -0.004 | 1.14 | 0.0709
2 | C=C(COC)/C(=C/C[C@H](OC(C)=O)c1ccc(CO)o1)c1cc(C(=O)OC)ccc1OC | 0.404 | 0.517 (inactive) | -0.131 (inactive) | 0.0604 (inactive) | 1.67 | 0.796 (inactive) | -0.142 | 0.493 | 0.217 | -0.284
3 | COc1ccc([Si](C)(C)[C@@H]2[C@@H](CCO)O[C@]3(C(=O)N(Cc4ccc(N(C=O)c5ccccc5)cc4)c4ccccc43)[C@H]2C)cc1 | 0.883 | 1.47 (inactive) | 0.552 (inactive) | 25.3 (active) | 0.758 | 0.0689 (inactive) | 0.122 | 0.445 | 0.332 | -0.0466
4 | COC(=O)[C@@]1(Cc2ccccc2)[C@H]2c3cc(C(=O)N(C)C)n(Cc4ccsc4Br)c3C[C@H]2CN1C(=O)c1ccccc1 | -0.481 | 1.04 (inactive) | 1.17 (inactive) | 2.66 (inactive) | 3.32 | 0.166 (inactive) | 0.313 | 0.0244 | 1.05 | 0.196
5 | CN(C)CCCCCCNC(=O)[C@H]1C[C@H]2C(=O)N[C@@H](CCCCN)C(=O)N2[C@H]1c1cccc(OCCO)c1 | 1.56 | -0.871 (inactive) | -9.2 (active) | -0.622 (inactive) | 4.65 | -0.15 (inactive) | 1.76 | 2.06 | 1.01 | 1.12
6 | CCOC(=O)C[C@H]1[C@H](OC(=O)c2ccc(C(=O)c3ccccc3)cc2)[C@@H](NC(=O)c2ccccc2)c2cc(OCCCO)ccc2N1C(=O)Cc1ccc(OC)cc1 | 0.355 | 0.0572 (inactive) | -0.682 (inactive) | -0.0292 (inactive) | 0.84 | 0.0663 (inactive) | 0.0283 | 0.49 | 0.0805 | -0.142
7 | O=C(c1ccccc1)N1C(=O)[C@@]2(Cc3ccccc31)N=C(c1ccc(OCCCO)cc1)O[C@H]2c1ccccc1 | 1.55 | -0.26 (inactive) | -1.23 (inactive) | 1.74 (inactive) | 2.59 | 0.0877 (inactive) | 0.384 | 0.487 | 1.09 | 0.291
8 | O=C(NCCN1CCOCC1)C1N=C(c2ccc(OCCCO)cc2)N(c2ccccc2)O1 (stereo not given) | 1.54 | -0.101 (inactive) | -0.251 (inactive) | -0.36 (inactive) | 3.22 | 1 (inactive) | 0.443 | 1.19 | 0.0538 | -0.0099
